SMILES strings stand for the structures. Active and inactive are the calls of the source.

Test [1] in a line: binders of probe aFSTL3 on microarray, primary screen, stem cell growth factor project, biochemical, small-molecule microarray, fluorescence 635/667 (AID 1064).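 Further: measures binding of the biotinylated anti-FSTL3 antibody to printed compounds.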 Particulars: higher = more signal.
The nature of test [2]: binders from COS7 lysate, DM2A8 probe, primary screen, torsin A project, cell lysate, small-molecule microarray, fluorescence 635/667 (AID 1065). The conditions noted are these: higher = more signal, COS7 lysate expressing mutant human TOR1A.
Test [3] in a line: binders of probe aFGF2 on microarray, primary screen, stem cell growth factor project, biochemical, small-molecule microarray, fluorescence 635/667 (AID 1067).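 Further: measures binding of biotinylated aFGF2 protein to printed compounds on slides; z-score merges feature fluorescence and signal-to-noise across triplicate slides.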 The conditions noted are these: higher = more signal.
A short description of test [4]: binders of probe aFGF10 on microarray, primary screen, stem cell growth factor project, biochemical, small-molecule microarray, fluorescence 635/667 (AID 1071).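 Further: score merges 667 nm spot intensity and signal to noise from triplicate slides.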 The conditions noted are these: higher = more signal.
For test [5], the target named is Neurogenic locus notch homolog protein 2 (Homo sapiens) (UniProt Q04721). Nature of the test: Notch2 binders on small-molecule microarrays, primary screen, biochemical, small-molecule microarray, 635 nm fluorescence, stem cell growth factors (AID 1073). The conditions noted are these: Notch2 binding, higher = more signal.
Sequence of Neurogenic locus notch homolog protein 2 (Homo sapiens) (Q04721 whole entry, looked up, canonical isoform): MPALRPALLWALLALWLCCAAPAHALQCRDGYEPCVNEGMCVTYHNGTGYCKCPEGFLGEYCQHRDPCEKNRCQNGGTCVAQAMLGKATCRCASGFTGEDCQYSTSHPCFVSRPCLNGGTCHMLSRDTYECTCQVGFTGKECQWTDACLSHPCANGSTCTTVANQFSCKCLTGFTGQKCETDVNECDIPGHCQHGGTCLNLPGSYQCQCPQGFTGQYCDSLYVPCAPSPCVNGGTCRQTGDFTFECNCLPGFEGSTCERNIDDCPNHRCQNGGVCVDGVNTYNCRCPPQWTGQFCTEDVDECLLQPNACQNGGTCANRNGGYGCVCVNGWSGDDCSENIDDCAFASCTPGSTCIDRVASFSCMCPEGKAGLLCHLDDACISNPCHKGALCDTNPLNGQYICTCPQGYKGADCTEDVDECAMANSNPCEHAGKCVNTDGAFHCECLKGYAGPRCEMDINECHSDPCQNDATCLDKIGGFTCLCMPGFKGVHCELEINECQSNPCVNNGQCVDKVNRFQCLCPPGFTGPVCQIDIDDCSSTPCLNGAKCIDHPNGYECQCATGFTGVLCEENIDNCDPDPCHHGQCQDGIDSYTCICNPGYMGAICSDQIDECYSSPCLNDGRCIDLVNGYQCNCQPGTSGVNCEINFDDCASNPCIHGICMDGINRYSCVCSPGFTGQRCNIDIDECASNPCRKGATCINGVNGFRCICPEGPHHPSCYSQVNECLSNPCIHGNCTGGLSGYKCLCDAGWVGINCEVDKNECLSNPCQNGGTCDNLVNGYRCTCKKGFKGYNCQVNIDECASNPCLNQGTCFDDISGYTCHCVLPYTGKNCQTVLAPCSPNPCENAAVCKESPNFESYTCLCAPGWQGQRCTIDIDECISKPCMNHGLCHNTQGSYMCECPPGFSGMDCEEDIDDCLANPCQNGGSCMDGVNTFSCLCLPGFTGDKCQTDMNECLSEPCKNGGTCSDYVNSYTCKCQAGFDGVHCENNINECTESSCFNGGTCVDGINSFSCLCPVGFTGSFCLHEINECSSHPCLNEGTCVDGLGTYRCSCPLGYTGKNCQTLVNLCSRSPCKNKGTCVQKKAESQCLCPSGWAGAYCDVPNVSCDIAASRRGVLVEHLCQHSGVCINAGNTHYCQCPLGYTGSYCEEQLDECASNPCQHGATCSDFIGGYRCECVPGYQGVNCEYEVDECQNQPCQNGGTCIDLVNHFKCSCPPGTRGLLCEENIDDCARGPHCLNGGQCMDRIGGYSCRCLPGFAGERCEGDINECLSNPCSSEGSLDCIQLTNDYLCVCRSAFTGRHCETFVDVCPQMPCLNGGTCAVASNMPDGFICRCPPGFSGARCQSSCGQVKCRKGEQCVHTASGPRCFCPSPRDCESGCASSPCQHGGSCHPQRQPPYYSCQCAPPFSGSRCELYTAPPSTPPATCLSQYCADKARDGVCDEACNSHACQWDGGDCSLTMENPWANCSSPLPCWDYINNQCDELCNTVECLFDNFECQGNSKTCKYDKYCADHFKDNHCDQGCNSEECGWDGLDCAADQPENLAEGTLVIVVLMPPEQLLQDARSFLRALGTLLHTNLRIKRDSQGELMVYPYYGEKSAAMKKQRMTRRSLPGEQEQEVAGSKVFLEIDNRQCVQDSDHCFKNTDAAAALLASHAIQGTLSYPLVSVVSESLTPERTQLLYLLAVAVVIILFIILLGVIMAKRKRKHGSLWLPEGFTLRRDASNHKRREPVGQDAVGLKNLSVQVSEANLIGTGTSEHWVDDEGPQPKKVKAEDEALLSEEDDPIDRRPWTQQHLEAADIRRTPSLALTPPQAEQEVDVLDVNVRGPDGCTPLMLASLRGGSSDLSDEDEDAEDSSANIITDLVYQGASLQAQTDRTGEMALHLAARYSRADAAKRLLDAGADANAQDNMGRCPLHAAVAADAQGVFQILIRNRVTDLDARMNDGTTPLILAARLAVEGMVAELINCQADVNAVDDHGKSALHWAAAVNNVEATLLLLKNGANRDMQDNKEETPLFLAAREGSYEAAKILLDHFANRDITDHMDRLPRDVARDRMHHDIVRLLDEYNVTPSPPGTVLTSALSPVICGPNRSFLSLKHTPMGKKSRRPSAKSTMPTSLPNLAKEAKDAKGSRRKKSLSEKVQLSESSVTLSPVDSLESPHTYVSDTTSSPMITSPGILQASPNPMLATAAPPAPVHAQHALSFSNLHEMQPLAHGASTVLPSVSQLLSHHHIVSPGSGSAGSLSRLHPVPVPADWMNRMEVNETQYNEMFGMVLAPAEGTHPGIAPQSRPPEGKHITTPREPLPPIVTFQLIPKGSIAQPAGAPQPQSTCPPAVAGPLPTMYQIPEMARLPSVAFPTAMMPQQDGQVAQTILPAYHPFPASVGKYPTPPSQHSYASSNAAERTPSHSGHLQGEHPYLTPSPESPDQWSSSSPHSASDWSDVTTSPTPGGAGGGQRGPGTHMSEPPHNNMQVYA
For test [6], the target named is Pro-neuregulin-1, membrane-bound isoform (Homo sapiens) (UniProt Q02297). In words: NRG1 binders on small-molecule microarrays, primary screen, psychiatric disease protein project, biochemical, small-molecule microarray, fluorescence 635/667 (AID 1075).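 Further: score combines 667 nm spot fluorescence with signal to noise.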 The conditions noted are these: NRG1 binding, 635 nm fluorescence, higher = more signal.
Sequence of Pro-neuregulin-1, membrane-bound isoform (Homo sapiens) (Q02297 whole entry, looked up, the tested form may be a part, canonical isoform): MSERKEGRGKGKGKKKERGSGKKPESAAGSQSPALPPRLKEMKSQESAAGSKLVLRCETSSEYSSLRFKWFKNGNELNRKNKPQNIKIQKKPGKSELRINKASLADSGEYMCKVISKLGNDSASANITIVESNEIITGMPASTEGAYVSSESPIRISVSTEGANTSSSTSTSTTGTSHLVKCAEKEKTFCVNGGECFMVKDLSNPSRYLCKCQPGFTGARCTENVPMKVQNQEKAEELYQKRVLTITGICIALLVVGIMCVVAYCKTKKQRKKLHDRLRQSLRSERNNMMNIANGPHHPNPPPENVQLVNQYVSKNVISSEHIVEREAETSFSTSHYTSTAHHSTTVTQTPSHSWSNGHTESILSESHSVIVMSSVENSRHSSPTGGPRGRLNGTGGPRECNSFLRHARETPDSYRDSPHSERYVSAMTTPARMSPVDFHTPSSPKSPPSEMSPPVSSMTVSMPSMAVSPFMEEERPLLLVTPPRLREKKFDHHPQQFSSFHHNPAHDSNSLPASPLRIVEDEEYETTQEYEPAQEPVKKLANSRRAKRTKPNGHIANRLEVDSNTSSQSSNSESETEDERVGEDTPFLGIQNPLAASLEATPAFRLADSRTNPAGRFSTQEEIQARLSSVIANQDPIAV
Test [7] deals with Neuregulin-1 EGF-like domain. Nature of the test: binders of neuregulin-1 EGF-like domain, primary screen, biochemical, small-molecule microarray, 635 nm fluorescence (AID 1081).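 Further: binding of the protein to compounds printed on small-molecule microarray slides.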 Particulars: small-molecule microarray binding, higher = more signal.
Test [8] in a line: FRG1 promoter luciferase signal modulators, primary screen, FRG1 inhibition for FSHD, cell-based, C2C12 myotubes, firefly/Renilla luciferase, luminescence (AID 1084). The conditions noted are these: higher = more signal, called active from +8 up or from −8 down.
Test [9] is described as follows: binders of probe aFST on microarray, primary screen, stem cell growth factor project, biochemical, small-molecule microarray, fluorescence 635/667 (AID 1086).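 Further: score merges 667 nm fluorescence with signal-to-noise of each printed compound spot.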 Particulars: higher = more signal.
Test [10] in a line: binders of probe aHhip on microarray, primary screen, stem cell growth factor project, biochemical, small-molecule microarray, fluorescence 635/667 (AID 1087).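 Further: score merges spot fluorescence at 667nm with spot signal to noise ratio.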 Particulars: higher = more signal.

As for `CO[C@@H]1COC(=O)CC=C[C@@H](C)[C@@H]2C=C[C@H](O)[C@@H](COC(=O)CC=C[C@H]1C)O2`, the composite z-score in [1] was -0.304; in [2] it was 1.7; in test [3] it was -0.192; in test [4] it was -0.14; in test [5], -0.703; in test [6] it was -0.421. In addition, the values for the composite z-score in test [7], in [9] and in [10] were 0.824, -0.245 and 0.0714, respectively. Further, the z-score in test [8] is -0.715 (inactive).
`COC(=O)[C@H](C)NC(=O)CCC1CC(OC(=O)NCc2cccc3ccccc23)CC2(CCCC(COC(=O)NCC(c3ccccc3)c3ccccc3)O2)O1` (stereo not given in full): the composite z-score in test [1] is -0.766; in test [2] it was 0.233; in test [3], -0.0092; in test [4], 0.532; in [5], 1.23; in [6] it was 0.917. The composite z-score in [7] is 0.801; in test [9], 0.157; in [10], -0.134. In addition, the z-score in [8] is 2.44 (inactive).
Consider `CCC=CCCC(OC(=O)c1ccc(Br)cc1)C1=CCCCC1=O` (stereo not given), for which the composite z-score in [1] is 0.122; in test [2] it was 0.333; in [3] it was 0.543; in test [4] it was -0.0363; in [5], -0.164; in [6], 0.714. Also, the composite z-score came out at 0.878 in test [7], 0.336 in test [9] and 0.0826 in [10]. Further, in test [8], the z-score is 0.796 (inactive).
`CC(=O)OC[C@H]1O[C@H](C#Cc2ccccc2)C=C[C@@H]1OC(C)=O`: the composite z-score is -0.306 in test [1]; -0.0613 in [2]; -0.0474 in test [3]; 0.346 in test [4]; 0.32 in test [5]; 0.232 in test [6]. Besides, the values for the composite z-score in test [7], in [9] and in [10] were -0.11, 0.0157 and 0.281, respectively. Besides, the z-score in test [8] is -0.284 (inactive).
Turning to `COC(=O)[C@H](C)NC(=O)CCC1CC(OC(=O)NCc2ccc3c(c2)OCO3)CC2(CCCC(COC(=O)NCc3cccc(C(F)(F)F)c3)O2)O1` (stereo not given in full), the composite z-score in [1] is -0.0199; in test [2], 0.325; in test [3] it was -0.1; in test [4], 0.688; in [5] it was 0.679; in [6], 0.151. Further, the composite z-score in [7] came out at 0.795; in [9], 0.307; in test [10] it was 1.19. Also, in test [8], the z-score is -0.15 (inactive).
Turning to `CCOC(=O)[C@H](CC(C)C)NC(=O)CCC1CC(OC(=O)NCCc2ccc(F)cc2)CC2(CCCC(COC(=O)NCC3CCCCC3)O2)O1` (stereo not given in full), the composite z-score in test [1] was -0.595; in test [2], 0.101; in [3], -0.0652; in test [4], 0.817; in [5], 0.482; in test [6] it was 0.301. Besides, the composite z-score was 1.1 in [7], -0.0627 in [9] and -0.19 in test [10]. In [8], the z-score was 0.605 (inactive).
For the compound `COC(=O)C=CCCc1coc(C=CCNC(=O)OC)n1`, the composite z-score is -0.0195 in test [1]; 0.924 in [2]; 0.202 in [3]; 0.833 in test [4]; 0.485 in [5]; -0.0679 in [6]. Besides, the composite z-score in [7] came out at 0.492; in [9], 1.04; in test [10], 0.851. In test [8], the z-score was 0.721 (inactive).
Take `O=C1[C@H]2[C@H]3[C@H](O)[C@H](O)CC(=NOCc4ccccc4)[C@@H]3CC[C@H]2C(=O)N1c1ccc(F)cc1F`: the composite z-score in test [1] is 1.17; in [2] it was -0.0135; in test [3], -0.197; in test [4], 0.423; in test [5] it was 0.104; in test [6], -0.0591. Further, the composite z-score in test [7] was -0.646; in [9] it was 0.0704; in test [10] it was -0.236. In addition, in [8], the z-score is -0.738 (inactive).
For `O=c1n(Cc2cc3c(cc2Cl)OCO3)c(=O)n2n1CC[C@@H]1C(=NOC[C@@H](O)COCc3ccco3)[C@H]3O[C@H]3[C@@H](O)[C@@H]12`, the composite z-score in test [1] was -0.247; in [2] it was 0.28; in test [3] it was -0.0878; in [4] it was 0.217; in test [5] it was 0.169; in test [6], -0.112. In addition, the composite z-score was 0.0421 in test [7], -0.142 in test [9] and 0.0398 in test [10]. For the same compound, the z-score in test [8] is 0.0388 (inactive).
In the case of `CC(C)CON=C1C[C@@H](O)[C@@H](O)[C@@H]2[C@@H]3C(=O)N(C(C)(C)C)C(=O)[C@@H]3CC[C@H]12`, the composite z-score in [1] was 1.33; in test [2], 0.275; in test [3], -0.133; in test [4], -0.136; in test [5], -0.681; in test [6], 0.414. In addition, the composite z-score in test [7] is -0.099; in [9], -0.142; in [10], -0.21. In addition, the z-score in [8] is -0.392 (inactive).
With `CC(C)CON=C1C[C@@H](O)[C@@H](O)[C@@H]2[C@@H]3C(=O)N(C[C@@H]4CCCO4)C(=O)[C@@H]3CC[C@@H]12`, the composite z-score is -0.308 in test [1]; -0.0385 in test [2]; -0.132 in [3]; 0.0654 in test [4]; -0.489 in test [5]; -0.672 in test [6]. Moreover, the composite z-score in test [7] was -0.321; in test [9] it was -0.271; in test [10], -0.0994. For the same compound, the z-score in test [8] was -0.108 (inactive).
In the case of `COC(=O)CC=C[C@@H](C)[C@@H](C=NO[C@H](C)c1cn([C@H](CO)Cc2ccccc2)nn1)NS(=O)(=O)c1ccc(C)cc1`, the composite z-score was -0.468 in [1]; 2.12 in test [2]; -0.165 in test [3]; -0.147 in test [4]; -0.303 in [5]; -0.211 in test [6]. Besides, the composite z-score in [7] is 0.0224; in [9], 0.227; in [10] it was -0.251. Moreover, in [8], the z-score is -0.25 (inactive).
Take `COc1cccc([C@H]2Oc3ccc(OC)cc3C(=NOC[C@@H](C)[C@H](OCc3ccccc3)C(C)C)[C@@H]2O)c1`: the composite z-score was -0.108 in test [1]; 0.435 in [2]; -0.004 in test [3]; 0.431 in [4]; 0.203 in test [5]; -0.201 in test [6]. Moreover, the composite z-score was found to be 0.686 in test [7], 1.33 in test [9] and 0.0274 in [10]. For the same compound, the z-score in test [8] was 3.29 (inactive).
In the case of `CCOC(=O)NN=C1C[C@@H](O)[C@@H](O)[C@@H]2[C@@H]3C(=O)N(c4cccc(Oc5ccccc5)c4)C(=O)[C@@H]3CC[C@@H]12`, the composite z-score in [1] was -0.216; in [2] it was 1.21; in test [3], -0.085; in test [4], 0.542; in test [5] it was -0.202; in test [6] it was 0.823. Besides, the values for the composite z-score in test [7], in [9] and in test [10] were 0.81, 0.0218 and -0.249, respectively. Besides, the z-score in [8] is -0.233 (inactive).
Take `C=CC[C@@H]1C=C[C@H](ON=C[C@@H](C)[C@H](OCc2ccccc2)C(C)C)[C@@H](CO)O1`: the composite z-score was -0.227 in test [1]; -0.14 in test [2]; 0.342 in [3]; -0.433 in test [4]; -1.1 in test [5]; -0.241 in test [6]. The composite z-score in [7] is -0.255; in test [9], -0.0578; in [10], -0.0618. In addition, the z-score in test [8] was 0.715 (inactive).
On to `CO[C@H]1COC(=O)CC=C[C@@H](C)[C@H](OC)COC(=O)CCC[C@@H]1C`, for which the composite z-score was -0.344 in test [1]; 1.58 in [2]; -0.187 in [3]; 0.238 in [4]; -0.438 in test [5]; -0.35 in test [6]. The composite z-score in [7] was -0.137; in test [9], -0.126; in test [10], 0.176. Further, the z-score in [8] is 0.444 (inactive).
On to `CCc1cc2c(nc1CC)CCN(CCC(C)=NO[C@@H](C)c1cn([C@H](CO)Cc3ccccc3)nn1)C2`, for which the composite z-score in test [1] was -0.0739; in test [2], 0.39; in test [3], -0.123; in test [4], 0.112; in test [5], -0.0274; in [6], 0.373. For the same compound, the composite z-score in [7] is -0.0269; in test [9] it was 0.283; in test [10], 0.115. For the same compound, the z-score in test [8] is 0.704 (inactive).

Values taken from PubChem BioAssay.
